Tests used:
Assay in all cases: DAPPL (digital affinity profiling via proximity ligation, sequencing); 10 mM Tris-HCl pH 7.5, 50 mM NaCl, 1 mM DTT, 4% glycerol, room temperature, 30 min; GST-TFs on glutathione beads, 16-mer random dsDNA library, 0.1% formaldehyde crosslink after washing; high values mean tight binding
Details in all cases: protein: recombinant; tags: N-terminal GST; dsDNA, one strand shown
ELK1 = biological target: T1, ELK1 (Homo sapiens, UniProt P19419 1-428)
T1 sequence: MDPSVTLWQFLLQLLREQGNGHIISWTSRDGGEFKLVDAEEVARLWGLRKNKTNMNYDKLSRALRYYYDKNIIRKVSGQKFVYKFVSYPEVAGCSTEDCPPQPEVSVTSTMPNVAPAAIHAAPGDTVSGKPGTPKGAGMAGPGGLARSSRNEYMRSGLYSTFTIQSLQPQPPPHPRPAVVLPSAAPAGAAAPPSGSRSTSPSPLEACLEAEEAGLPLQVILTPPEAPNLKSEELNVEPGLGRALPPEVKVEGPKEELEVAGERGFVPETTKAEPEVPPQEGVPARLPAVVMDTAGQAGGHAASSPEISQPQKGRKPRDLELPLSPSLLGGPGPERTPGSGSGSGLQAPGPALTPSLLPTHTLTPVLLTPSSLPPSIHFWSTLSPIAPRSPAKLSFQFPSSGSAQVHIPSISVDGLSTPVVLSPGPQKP
Summary of the method: (§1)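 Yeast served to express human transcription factors as GST fusions, which were then captured on glutathione beads and labelled with DNA barcodes. Pooled with a tag-only sample, they were incubated with 200 nmole of a 16-mer random double-stranded DNA library for 30 min at room temperature in Tris/NaCl/DTT/glycerol buffer, washed, crosslinked with 0.1% formaldehyde, ligated by proximity, amplified by PCR and sequenced. Dividing each hexamer's read frequency for a factor by its frequency for the tag-only sample gives the binding signal.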

GABPA = biological target: T2, GABPA (Homo sapiens, UniProt Q06546 1-454)
T2 sequence: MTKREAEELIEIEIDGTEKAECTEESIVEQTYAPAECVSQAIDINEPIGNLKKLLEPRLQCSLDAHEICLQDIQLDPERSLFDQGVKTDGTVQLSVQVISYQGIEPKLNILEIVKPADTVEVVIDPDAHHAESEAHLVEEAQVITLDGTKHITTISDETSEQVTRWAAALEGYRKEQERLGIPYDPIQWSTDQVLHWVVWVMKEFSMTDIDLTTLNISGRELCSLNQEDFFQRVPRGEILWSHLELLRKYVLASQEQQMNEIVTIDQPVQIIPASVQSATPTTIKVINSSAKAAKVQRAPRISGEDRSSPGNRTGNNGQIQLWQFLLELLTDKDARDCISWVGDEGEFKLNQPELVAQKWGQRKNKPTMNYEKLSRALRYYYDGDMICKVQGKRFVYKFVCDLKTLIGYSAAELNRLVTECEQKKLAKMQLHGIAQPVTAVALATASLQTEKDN
Summary of the method: as §1

ERG = biological target: T3, ERG (Homo sapiens, UniProt P11308 1-479)
T3 sequence: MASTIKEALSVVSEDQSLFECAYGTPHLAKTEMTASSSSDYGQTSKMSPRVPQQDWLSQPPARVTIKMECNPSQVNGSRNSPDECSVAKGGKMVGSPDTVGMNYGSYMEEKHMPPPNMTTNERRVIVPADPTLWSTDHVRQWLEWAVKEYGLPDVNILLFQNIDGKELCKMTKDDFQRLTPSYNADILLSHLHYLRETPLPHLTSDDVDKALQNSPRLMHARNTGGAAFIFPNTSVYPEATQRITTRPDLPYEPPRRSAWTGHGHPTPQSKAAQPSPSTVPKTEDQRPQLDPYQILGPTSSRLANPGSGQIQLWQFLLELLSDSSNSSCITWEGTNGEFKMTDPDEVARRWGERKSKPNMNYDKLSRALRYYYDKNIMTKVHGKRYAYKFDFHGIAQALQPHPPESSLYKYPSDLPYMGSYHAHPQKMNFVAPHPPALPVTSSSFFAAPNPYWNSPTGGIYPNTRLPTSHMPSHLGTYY
Summary of the method: as §1

ELF1 = ELF1 (Homo sapiens, UniProt P32519 1-619)
Sequence of ELF1 (P32519 whole entry): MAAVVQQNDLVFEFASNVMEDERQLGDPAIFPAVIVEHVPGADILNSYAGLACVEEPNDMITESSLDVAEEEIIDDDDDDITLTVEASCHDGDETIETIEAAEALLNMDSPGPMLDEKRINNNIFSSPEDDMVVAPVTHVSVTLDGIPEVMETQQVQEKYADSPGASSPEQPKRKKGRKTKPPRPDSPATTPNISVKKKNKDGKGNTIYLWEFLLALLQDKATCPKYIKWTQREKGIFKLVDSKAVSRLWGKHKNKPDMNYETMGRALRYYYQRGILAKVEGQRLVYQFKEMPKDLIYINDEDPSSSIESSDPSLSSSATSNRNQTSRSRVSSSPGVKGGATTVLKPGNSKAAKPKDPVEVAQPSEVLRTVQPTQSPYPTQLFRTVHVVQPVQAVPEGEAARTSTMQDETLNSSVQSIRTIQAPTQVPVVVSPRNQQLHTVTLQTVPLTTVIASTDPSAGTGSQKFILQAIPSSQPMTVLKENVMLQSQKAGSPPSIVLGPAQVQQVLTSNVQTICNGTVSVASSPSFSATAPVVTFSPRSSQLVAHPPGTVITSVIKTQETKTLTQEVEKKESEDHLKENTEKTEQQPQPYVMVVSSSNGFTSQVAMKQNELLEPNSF
Summary of the method: as §1

EHF = biological target: T4, EHF (Homo sapiens, UniProt Q9NZC4 1-300)
T4 sequence: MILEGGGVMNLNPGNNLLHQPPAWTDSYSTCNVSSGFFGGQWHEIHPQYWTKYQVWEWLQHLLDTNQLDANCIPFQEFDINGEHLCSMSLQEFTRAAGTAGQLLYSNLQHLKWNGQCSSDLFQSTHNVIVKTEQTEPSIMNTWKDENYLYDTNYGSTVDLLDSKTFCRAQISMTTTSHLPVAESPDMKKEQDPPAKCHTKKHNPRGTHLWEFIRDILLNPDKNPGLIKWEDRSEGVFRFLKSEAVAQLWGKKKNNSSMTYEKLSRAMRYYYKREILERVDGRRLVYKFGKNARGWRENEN
Summary of the method: as §1

SPIB = SPIB (Homo sapiens, UniProt Q01892 1-262)
Sequence of SPIB (Q01892 whole entry): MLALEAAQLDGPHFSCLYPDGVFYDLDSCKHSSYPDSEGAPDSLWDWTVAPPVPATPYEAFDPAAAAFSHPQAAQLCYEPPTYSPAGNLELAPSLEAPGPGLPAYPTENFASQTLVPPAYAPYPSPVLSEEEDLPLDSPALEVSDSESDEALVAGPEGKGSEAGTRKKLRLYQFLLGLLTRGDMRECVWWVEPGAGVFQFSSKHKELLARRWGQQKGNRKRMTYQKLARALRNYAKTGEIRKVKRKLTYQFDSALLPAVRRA
Summary of the method: as §1

FEV = biological target: T5, FEV (Homo sapiens, UniProt Q99581 1-238)
T5 sequence: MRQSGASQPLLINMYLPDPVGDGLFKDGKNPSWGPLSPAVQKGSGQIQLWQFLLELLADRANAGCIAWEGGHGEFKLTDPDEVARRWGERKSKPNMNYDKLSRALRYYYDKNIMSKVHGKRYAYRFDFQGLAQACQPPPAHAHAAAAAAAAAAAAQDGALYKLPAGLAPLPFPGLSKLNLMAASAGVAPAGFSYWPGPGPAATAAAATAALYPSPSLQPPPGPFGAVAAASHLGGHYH
Summary of the method: as §1

ETV5 = ETV5 (Homo sapiens, UniProt P41161 1-510)
Sequence of ETV5 (P41161 whole entry): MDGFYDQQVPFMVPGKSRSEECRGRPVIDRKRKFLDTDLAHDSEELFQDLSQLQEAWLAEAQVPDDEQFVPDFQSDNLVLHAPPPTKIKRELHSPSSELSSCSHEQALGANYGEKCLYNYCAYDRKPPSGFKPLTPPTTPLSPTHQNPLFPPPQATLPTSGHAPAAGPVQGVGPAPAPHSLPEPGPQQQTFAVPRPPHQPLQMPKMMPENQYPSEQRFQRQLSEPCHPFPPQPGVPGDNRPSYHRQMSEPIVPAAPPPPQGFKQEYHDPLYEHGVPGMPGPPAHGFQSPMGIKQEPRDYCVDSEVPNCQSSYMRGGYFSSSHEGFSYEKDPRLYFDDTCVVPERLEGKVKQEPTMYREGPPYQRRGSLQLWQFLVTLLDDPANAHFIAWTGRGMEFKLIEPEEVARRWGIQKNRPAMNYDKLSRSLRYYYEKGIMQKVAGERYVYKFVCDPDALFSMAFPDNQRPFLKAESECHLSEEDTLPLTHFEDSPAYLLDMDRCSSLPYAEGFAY
Summary of the method: as §1

ELF4 = ELF4 (Homo sapiens, UniProt Q99607 1-663)
Sequence of ELF4 (Q99607 whole entry): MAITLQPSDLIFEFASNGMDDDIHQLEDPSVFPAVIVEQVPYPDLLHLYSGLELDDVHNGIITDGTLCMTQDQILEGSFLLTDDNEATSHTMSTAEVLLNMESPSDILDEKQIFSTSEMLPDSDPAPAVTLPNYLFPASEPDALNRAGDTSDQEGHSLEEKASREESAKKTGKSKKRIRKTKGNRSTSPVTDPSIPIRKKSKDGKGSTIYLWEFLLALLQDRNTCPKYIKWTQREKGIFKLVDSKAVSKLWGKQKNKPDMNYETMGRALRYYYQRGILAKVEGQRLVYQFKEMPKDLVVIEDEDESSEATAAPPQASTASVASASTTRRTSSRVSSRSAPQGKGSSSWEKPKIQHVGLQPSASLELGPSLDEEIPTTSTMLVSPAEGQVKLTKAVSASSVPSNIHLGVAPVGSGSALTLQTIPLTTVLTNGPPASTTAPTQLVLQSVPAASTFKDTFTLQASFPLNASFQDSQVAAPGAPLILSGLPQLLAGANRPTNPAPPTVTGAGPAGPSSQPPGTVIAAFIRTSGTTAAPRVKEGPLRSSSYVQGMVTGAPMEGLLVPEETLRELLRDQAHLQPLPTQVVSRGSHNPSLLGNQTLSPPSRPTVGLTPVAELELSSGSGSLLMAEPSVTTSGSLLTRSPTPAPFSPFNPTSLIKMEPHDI
Summary of the method: as §1

ELK4 = biological target: T6, ELK4 (Homo sapiens, UniProt P28324-2 1-405)
T6 sequence: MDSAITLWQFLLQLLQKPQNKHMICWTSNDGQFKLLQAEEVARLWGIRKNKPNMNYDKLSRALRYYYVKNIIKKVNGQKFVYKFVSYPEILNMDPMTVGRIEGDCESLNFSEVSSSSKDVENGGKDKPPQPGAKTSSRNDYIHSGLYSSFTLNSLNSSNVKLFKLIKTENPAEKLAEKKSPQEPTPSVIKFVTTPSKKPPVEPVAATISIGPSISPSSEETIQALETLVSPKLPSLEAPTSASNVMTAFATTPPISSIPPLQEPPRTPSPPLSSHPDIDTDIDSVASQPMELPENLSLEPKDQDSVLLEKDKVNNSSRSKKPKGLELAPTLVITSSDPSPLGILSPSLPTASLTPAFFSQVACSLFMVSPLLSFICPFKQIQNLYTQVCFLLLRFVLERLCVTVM
Summary of the method: as §1

ETV2 = biological target: T7, ETV2 (Homo sapiens, UniProt O00321 1-342)
T7 sequence: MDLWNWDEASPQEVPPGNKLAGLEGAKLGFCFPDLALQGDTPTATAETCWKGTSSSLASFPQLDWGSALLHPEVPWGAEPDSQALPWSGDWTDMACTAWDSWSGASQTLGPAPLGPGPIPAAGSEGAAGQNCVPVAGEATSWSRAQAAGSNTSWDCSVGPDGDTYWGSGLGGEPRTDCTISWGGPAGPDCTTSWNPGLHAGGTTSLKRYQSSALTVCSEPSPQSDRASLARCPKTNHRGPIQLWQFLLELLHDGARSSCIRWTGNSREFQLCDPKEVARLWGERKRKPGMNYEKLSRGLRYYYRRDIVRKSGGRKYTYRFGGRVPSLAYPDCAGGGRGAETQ
Summary of the method: as §1

ETV1 = ETV1 (Homo sapiens, UniProt P50549 1-477)
Sequence of ETV1 (P50549 whole entry): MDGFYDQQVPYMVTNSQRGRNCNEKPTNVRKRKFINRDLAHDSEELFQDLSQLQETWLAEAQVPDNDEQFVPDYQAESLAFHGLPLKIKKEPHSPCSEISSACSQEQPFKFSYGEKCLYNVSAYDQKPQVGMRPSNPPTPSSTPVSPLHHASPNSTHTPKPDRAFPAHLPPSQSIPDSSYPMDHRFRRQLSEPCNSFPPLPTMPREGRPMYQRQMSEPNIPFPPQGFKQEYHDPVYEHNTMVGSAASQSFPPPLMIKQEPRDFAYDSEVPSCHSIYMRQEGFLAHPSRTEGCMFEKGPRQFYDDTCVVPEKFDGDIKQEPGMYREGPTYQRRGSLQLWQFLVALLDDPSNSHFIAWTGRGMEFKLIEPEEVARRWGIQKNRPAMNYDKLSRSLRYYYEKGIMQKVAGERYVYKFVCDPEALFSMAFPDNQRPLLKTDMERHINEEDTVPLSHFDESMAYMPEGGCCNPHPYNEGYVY
Summary of the method: as §1

ERF = biological target: T8, ERF (Homo sapiens, UniProt P50548 1-548)
T8 sequence: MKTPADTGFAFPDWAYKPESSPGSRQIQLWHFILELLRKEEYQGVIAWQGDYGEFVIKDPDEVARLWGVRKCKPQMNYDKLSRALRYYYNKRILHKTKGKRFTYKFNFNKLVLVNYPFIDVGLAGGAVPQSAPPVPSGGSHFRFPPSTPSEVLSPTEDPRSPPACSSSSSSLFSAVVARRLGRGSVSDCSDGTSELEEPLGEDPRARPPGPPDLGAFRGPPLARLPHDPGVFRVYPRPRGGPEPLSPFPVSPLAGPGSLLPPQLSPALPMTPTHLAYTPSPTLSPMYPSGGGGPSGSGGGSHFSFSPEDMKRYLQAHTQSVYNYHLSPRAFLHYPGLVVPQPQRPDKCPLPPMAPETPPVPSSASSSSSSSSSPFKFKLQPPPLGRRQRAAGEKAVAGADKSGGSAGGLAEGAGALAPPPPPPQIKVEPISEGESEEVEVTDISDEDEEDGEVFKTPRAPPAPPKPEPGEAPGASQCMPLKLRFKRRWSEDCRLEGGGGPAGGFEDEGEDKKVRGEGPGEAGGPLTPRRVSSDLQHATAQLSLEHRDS
Summary of the method: as §1

ETV3L = biological target: T9, ETV3L (Homo sapiens, UniProt Q6ZN32 1-361)
T9 sequence: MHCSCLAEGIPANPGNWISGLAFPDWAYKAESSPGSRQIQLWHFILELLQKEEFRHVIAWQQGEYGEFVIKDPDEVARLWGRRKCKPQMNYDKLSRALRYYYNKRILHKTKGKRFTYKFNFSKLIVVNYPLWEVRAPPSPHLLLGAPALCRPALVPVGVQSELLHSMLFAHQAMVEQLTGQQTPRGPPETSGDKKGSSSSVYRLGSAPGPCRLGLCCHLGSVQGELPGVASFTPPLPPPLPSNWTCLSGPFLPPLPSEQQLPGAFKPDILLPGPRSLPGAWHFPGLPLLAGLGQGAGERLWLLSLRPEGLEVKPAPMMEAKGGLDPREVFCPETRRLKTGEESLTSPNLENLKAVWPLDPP
Summary of the method: as §1

ETS2 = biological target: T10, ETS2 (Homo sapiens, UniProt P15036 1-469)
T10 sequence: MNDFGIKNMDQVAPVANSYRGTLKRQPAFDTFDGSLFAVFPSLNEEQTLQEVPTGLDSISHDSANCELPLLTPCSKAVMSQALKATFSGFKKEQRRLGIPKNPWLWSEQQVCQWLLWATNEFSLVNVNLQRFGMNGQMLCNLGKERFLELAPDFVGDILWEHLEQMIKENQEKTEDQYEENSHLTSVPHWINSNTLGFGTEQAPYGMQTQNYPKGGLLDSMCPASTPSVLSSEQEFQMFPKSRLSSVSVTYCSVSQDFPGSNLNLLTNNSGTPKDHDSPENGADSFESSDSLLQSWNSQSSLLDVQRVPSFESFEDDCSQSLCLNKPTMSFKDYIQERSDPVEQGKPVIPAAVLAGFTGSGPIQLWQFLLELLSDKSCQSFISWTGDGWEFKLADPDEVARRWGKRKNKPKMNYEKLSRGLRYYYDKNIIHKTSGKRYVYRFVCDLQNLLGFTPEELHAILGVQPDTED
Summary of the method: as §1

SPDEF = biological target: T11, SPDEF (Homo sapiens, UniProt O95238 1-335)
T11 sequence: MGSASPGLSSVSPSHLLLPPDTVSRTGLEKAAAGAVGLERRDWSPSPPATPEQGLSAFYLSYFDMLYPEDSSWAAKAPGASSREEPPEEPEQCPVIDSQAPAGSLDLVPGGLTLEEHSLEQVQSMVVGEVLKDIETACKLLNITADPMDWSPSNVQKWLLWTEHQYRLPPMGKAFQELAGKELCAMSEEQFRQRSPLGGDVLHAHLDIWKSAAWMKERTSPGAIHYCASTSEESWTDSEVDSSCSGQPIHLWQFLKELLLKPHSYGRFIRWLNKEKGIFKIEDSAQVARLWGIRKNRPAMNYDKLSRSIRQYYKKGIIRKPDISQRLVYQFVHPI
Summary of the method: as §1

ETV7 = biological target: T12, ETV7 (Homo sapiens, UniProt Q9Y603 1-341)
T12 sequence: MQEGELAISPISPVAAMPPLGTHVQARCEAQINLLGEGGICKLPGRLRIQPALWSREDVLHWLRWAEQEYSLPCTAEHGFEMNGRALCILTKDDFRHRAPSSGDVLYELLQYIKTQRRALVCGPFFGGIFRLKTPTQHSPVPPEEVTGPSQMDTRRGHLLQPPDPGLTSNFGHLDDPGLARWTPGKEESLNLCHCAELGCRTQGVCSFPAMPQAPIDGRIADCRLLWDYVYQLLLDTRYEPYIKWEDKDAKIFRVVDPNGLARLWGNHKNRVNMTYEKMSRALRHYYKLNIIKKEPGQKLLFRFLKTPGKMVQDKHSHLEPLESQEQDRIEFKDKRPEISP
Summary of the method: as §1

ETV3 = biological target: T13, ETV3 (Homo sapiens, UniProt P41162-2 1-143)
T13 sequence: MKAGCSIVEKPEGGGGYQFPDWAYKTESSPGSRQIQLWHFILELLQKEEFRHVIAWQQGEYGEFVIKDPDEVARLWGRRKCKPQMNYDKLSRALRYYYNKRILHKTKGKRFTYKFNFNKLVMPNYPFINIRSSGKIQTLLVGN
Summary of the method: as §1

ETV6 = ETV6 (Homo sapiens, UniProt P41212 1-452)
Sequence of ETV6 (P41212 whole entry): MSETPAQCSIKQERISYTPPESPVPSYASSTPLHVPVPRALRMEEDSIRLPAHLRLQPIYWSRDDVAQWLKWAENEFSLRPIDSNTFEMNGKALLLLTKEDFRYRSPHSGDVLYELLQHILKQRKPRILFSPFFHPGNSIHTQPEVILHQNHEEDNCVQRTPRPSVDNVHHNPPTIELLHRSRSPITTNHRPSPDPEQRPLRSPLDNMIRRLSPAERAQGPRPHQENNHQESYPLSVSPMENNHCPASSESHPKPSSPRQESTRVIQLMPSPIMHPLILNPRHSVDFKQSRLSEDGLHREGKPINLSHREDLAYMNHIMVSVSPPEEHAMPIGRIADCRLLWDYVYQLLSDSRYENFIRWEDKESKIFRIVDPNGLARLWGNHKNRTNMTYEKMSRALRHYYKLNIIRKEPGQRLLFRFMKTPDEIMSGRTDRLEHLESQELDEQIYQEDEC
Summary of the method: as §1

TGGGGT
binding signal (ELK1): 1.05 fold enrichment (6-mer frequency, TF over GST control) | binding signal (GABPA): 1.12 fold enrichment (6-mer frequency, TF over GST control) | binding signal (ERG): 1.1 fold enrichment (6-mer frequency, TF over GST control) | binding signal (ELF1): 1.09 fold enrichment (6-mer frequency, TF over GST control) | binding signal (EHF): 1.03 fold enrichment (6-mer frequency, TF over GST control) | binding signal (SPIB): 1.09 fold enrichment (6-mer frequency, TF over GST control) | binding signal (FEV): 1.02 fold enrichment (6-mer frequency, TF over GST control) | binding signal (ETV5): 1.13 fold enrichment (6-mer frequency, TF over GST control) | binding signal (ELF4): 1.08 fold enrichment (6-mer frequency, TF over GST control) | binding signal (ELK4): 1.21 fold enrichment (6-mer frequency, TF over GST control) | binding signal (ETV2): 1.08 fold enrichment (6-mer frequency, TF over GST control) | binding signal (ETV1): 1.14 fold enrichment (6-mer frequency, TF over GST control) | binding signal (ERF): 1.02 fold enrichment (6-mer frequency, TF over GST control) | binding signal (ETV3L): 1.2 fold enrichment (6-mer frequency, TF over GST control) | binding signal (ETS2): 1.2 fold enrichment (6-mer frequency, TF over GST control) | binding signal (SPDEF): 1.08 fold enrichment (6-mer frequency, TF over GST control) | binding signal (ETV7): 1.05 fold enrichment (6-mer frequency, TF over GST control) | binding signal (ETV3): 1.14 fold enrichment (6-mer frequency, TF over GST control) | binding signal (ETV6): 1.09 fold enrichment (6-mer frequency, TF over GST control)

Source: article PMC7862700, “An all-to-all approach to the identification of sequence-specific readers for epigenetic DNA modifications on cytosine”
